Hit rate of the full screen: of about 62,000 compounds, about 100 (0.16%) were called active. Only a selection was taken, and actives are over-represented in it overall. Values without a mark were called inactive.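 The calls were made as follows: active = inhibition above 20% in each of the two 10-compound mixture wells holding the compound; inactive = the rest.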
These compounds were tested against Complement C1s subcomponent (Homo sapiens) (UniProt P09871) (assay: complement C1s protease inhibitors, primary screen, biochemical, 10-compound mixtures (AID 538;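 also: 0% = enzyme wells lacking compound mixture and 100% = no-enzyme blank wells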)). Settings: purified C1s, fluorogenic AMC substrate, pooled mixtures; screened at 5 µM (by protocol).
Chain of Complement C1s subcomponent (Homo sapiens) (P09871 16-437 limits assumed): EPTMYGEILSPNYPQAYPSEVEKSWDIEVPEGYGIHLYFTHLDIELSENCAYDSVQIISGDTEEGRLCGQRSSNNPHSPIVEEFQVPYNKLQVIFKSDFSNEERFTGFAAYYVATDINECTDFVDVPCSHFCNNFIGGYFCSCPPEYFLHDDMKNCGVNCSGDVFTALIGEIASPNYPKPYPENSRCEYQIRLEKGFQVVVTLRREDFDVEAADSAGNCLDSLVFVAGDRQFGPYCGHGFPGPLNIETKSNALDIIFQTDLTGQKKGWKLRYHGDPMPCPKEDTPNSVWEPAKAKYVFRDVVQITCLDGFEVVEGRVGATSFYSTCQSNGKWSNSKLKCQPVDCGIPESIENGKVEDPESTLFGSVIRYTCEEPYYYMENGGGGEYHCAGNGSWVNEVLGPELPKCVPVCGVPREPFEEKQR
Chain of Complement C1s subcomponent (Homo sapiens) (P09871 438-688 limits assumed): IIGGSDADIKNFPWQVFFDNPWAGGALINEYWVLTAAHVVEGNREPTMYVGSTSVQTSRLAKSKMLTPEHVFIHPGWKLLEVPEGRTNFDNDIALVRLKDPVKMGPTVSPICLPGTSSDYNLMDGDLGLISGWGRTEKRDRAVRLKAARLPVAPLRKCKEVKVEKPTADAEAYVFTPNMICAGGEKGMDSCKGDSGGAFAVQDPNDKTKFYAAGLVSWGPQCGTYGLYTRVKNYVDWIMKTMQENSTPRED

SMILES | mean inhibition % of two 10-compound mixtures (stronger effect = higher value)
CC(C)C(NC(=O)c1cccc(S(=O)(=O)N2CCOCC2)c1)C(=O)NCCc1ccccn1 (configuration not stated) | -12.8%
CC(C)c1ccc(OCC(O)Cn2cnc3ccccc32)cc1 (configuration not stated) | -21.9%
CCCC(C(=O)N1CCOCC1)N1C(=O)C2C3C=CC(C3)C2C1=O (configuration not stated) | -8.34%
COC(=O)c1nc(NC(=O)c2ccc(Cl)cc2)n[nH]1 | 12.2%
CCCCc1cc(=O)oc2cc(C)cc(OCc3nn[nH]n3)c12 | -6.89%
Cc1cccc(OCC(O)Cn2c(=N)n(CCN3CCOCC3)c3ccccc32)c1 (configuration not stated) | 3.52%
CCCc1cc(=O)n2[nH]c(SCc3ccccc3)nc2n1 | -2.75%
CCNC(=O)N1CCNC(=O)C1CC(=O)Nc1ccc(C(=O)OCC)cc1 (configuration not stated) | -35.7%
CN(C)CCCNc1c2c(c(C#N)c3nc4ccccc4n13)CCC2 | 11.8%
COc1ccc(S(=O)(=O)N(C)CC(=O)Nc2ccc3c(c2)OCCO3)cc1OC | 3.88%
O=C(Cn1cnc2c(cnn2-c2ccccc2)c1=O)NCc1ccccc1 | 4.69%
Cn1c(SCC(=O)N2CCOCC2)nnc1-c1ccc(NC(=O)c2ccccc2F)cc1 | 3.6%
CCOC(=O)CCc1c(C)c2ccc(OCc3nn[nH]n3)c(C)c2oc1=O | -25%
Cc1ccc(C)c(N2CCN(C(=O)CCc3nc4ccccc4[nH]3)CC2)c1 | 1.21%
Cc1nnc(NC(=O)CCC(=O)N2CCC(C)CC2)s1 | 4.7%
C=CCn1c(SCn2nnc3ccccc3c2=O)nnc1-c1ccc(Cl)cc1 | 9.21%
O=C1CCCC(O)=C1C=NCCc1ccccc1 | 50.4% (active)
Cc1ccc(C2CC(=O)NC(SCC(=O)OCc3ccccc3)=C2C#N)o1 (configuration not stated) | -61.3%
CCC/C(O)=C1\C(=O)CC(C)(C)CC1=Nc1ccccc1OC | 9.67%
O=S1(=O)CCN2C(=N1)SC1=C2CCN(Cc2ccccc2)C1 | 15.2%
Cn1c(SCC(=O)Nc2cccc(NC(=O)c3cccs3)c2)nnc1-c1ccncc1 | -18.6%
CCCCCOC(=O)NCCOC(=O)Nc1ccc(C(=O)OCC)cc1 | 1.11%
CC(=O)N1CCN(C(=O)c2cccc(S(=O)(=O)Nc3ccc(C)cc3)c2)CC1 | 66.7% (active)
Cn1c(=O)c2c(nc(SCC(=O)Nc3ccccc3N3CCCCC3)n2C)n(C)c1=O | -17.6%
O=C(NCC12CC3CC(C1)CC(CNC(=O)N1CCCC1)(C3)C2)N1CCCC1 | 13.6%
COc1ccc(Cl)cc1NC(=O)c1oc(C)nc1C | -7.77%
O=C(O)CCSc1nnc(-c2ccccc2)n1-c1ccccc1 | -30.3%
